From PubChem BioAssay (EPA / NIEHS)
“And” between values parts separate entries of the source, which are not always exact repeats. Equal entries are not always repeated. Some structures have more than one record in an assay (separate samples or runs), and their calls can disagree. The source made the active and inactive calls. The calls were made as follows: active = hit-call score of the fitted dose curve at least 0.9, where 1 is the maximum; inactive = score below 0.9.

Experiment: BSK_BT_PBMCCytotoxicity: PBMC Cytotoxicity Assessment in the BioMAP Diversity Plus: BT Assay (AID 2284225)
Settings: primary human B cells with PBMC
Description: BSK_BT is a cell-based, multiplexed-readout assay that uses B cell and peripheral blood mononuclear cells, a human vascular primary cell co-culture, with measurements taken at 24 hours after chemical dosing in a microplate: 96-well plate.BSK_BT_PBMCCytotoxicity is an assay component measured in the BSK_BT assay. It measures dehydrogenase activity, a form of viability reporter, as detected with fluorescence intensity signals by Alamar Blue Reduction technology.Data from the assay component BSK_BT_PBMCCytotoxicity was analyzed at the endpoint, BSK_BT_PBMCCytotoxicity, in the positive analysis fitting direction relative to DMSO as the negative control and baseline of activity. Using a type of viability reporter, gain or loss-of-signal activity can be used to understand cellular changes in viability. To generalize the intended target to other relatable targets, this assay endpoint is annotated to the 'cell cycle' intended target family, where the subfamily is 'cytotoxicity'.
The levels of cell surface (or secreted, indicated by the prefix "s") biomarker endpoints were measured by ELISA. Overt cytotoxicity to cells in confluent adherent cultures (all systems other than the BT system) was assessed by measuring total protein levels using sulforhodamine B (SRB) staining in parallel cultures at the time of biomarker measurements, indicated as SRB endpoints. For proliferation assays for adherent cell types, individual cell types are cultured at sub-confluence and relative cell numbers quantified by SRB staining at time points optimized for each system (48 h: 3C and CASM3C systems; 72 h: BT and HDF3CGF systems; 96 h: SAg system). SRB was performed by staining cells with 0.1% SRB after fixation with 10% TCA and reading wells at 560 nm.Viability and proliferation of PBMC (T cells) was quantified by Alamar Blue reduction for the SAg and BT systems. For PBMC viability (referred to as PBMC Cytotoxicity within the assay endpoint names), cells were plated (75,000/well in a 96-well plate) and then chemical samples added for 1 h before addition of activators, SEB and TSST-1 (20 ng/mL final concentration each). Cells were incubated for 90 h. Then, Alamar Blue (20 uL/well) (Invitrogen, Cat DAL1100) was added for 6 h, and the plates were read with a fluorescence microplate reader at 546/580 nm (excitation/emission). For PBMC proliferation, cells were plated and activated as above but incubated for only 16 h prior to addition of Alamar Blue. Plates were read after 6 h.

SMILES	outcome	AC50
OCC(F)(F)C(F)(F)C(F)(F)C(F)(F)C(F)(F)C(F)(F)C(F)(F)C(F)(F)C(F)(F)C(F)(F)C(F)(F)F	inactive	0.0655 µM (active)
CCCCC(CC)C(=O)OCCOCCOCCOCCOC(=O)C(CC)CCCC (stereo not given)	inactive	
CC1=NN(c2ccccc2)C(=O)C1	inactive	
O=C(O)CCC(F)(F)C(F)(F)C(F)(F)C(F)(F)C(F)(F)C(F)(F)F	inactive	23.6 µM (active)
CCCCCCCCCCCCCCCCCC[N+](C)(C)Cc1ccccc1		4.83 µM (active)
CN(CCO)S(=O)(=O)C(F)(F)C(F)(F)C(F)(F)C(F)(F)C(F)(F)C(F)(F)C(F)(F)C(F)(F)F	inactive	
OCCN1CN(CCO)CN(CCO)C1		30.2 µM (active)
CCCCCc1ccc(O)cc1	inactive	
CCOC(=O)CN[C@@H](C(=O)N1CC[C@H]1C(=O)NCc1ccc(/C(N)=N/O)cc1)C1CCCCC1	inactive	
Cc1ccc(N=Nc2c(O)ccc3ccccc23)c(C)c1	inactive	
COC1=CC(=O)C[C@@H](C)[C@]12Oc1c(Cl)c(OC)cc(OC)c1C2=O	inactive	
COc1cc(OC)nc(NC(=O)NS(=O)(=O)Nc2ccccc2C(=O)N(C)C)n1	inactive	
O=P(O)(O)CCC(F)(F)C(F)(F)C(F)(F)C(F)(F)C(F)(F)C(F)(F)F	inactive	12.2 µM (active)
C=COC(=O)C(C)(C)CCCCCC	inactive	
C=CC(C)(CCC=C(C)C)OC(C)=O (stereo not given)	inactive	
O=C(O)C(F)(F)OC(F)(F)C(F)(F)OC(F)(F)C(F)(F)OC(F)(F)C(F)(F)C(F)(F)C(F)(F)F	inactive	
COCN(COC)c1nc(N(COC)COC)nc(N(COC)COC)n1	inactive	
CC[N+](CC)(CC)Cc1ccccc1	inactive	
O=P(O)(O)CCC(F)(F)C(F)(F)C(F)(F)C(F)(F)C(F)(F)C(F)(F)C(F)(F)C(F)(F)F	inactive	

SMILES	outcome	AC50
Clc1ccc(Nc2nnc(Cc3ccncc3)c3ccccc23)cc1	inactive	
O=C(CC(=O)C(F)(F)C(F)(F)C(F)(F)F)c1cccs1		45 µM (active) and 39 µM (active)
CN(Cc1cnc2nc(N)nc(N)c2n1)c1ccc(C(=O)N[C@@H](CCC(=O)O)C(=O)O)cc1	inactive	
CN(C)c1ccc(C(=C2C=CC(=[N+](C)C)C=C2)c2ccccc2)cc1		0.993 µM (active)
C=CC(=O)OCCC(F)(F)C(F)(F)C(F)(F)C(F)(F)C(F)(F)C(F)(F)C(F)(F)C(F)(F)F	inactive	
CC(C)(C)c1ccc(O)c(O)c1		25.2 µM (active)
C[C@]12CC[C@@H]3c4ccc(O)cc4CC[C@H]3[C@@H]1C[C@@H](O)[C@@H]2O	inactive	
O=C(NCc1ncc(C(F)(F)F)cc1Cl)c1c(Cl)cccc1Cl	inactive	
Cc1cccc2c1ccc1ccccc12	inactive	
NC(=NCCCCCCN=C(N)/N=C(\N)Nc1ccc(Cl)cc1)/N=C(\N)Nc1ccc(Cl)cc1		13.7 µM (active)
C=CC(=C)CC/C=C(\C)CCC=C(C)C	inactive	
O=C(O)CCC(F)(F)C(F)(F)C(F)(F)C(F)(F)C(F)(F)F	inactive	
O=C(NO)c1ccccc1	inactive	
O=C1OC2(c3ccccc31)c1cc(I)c(O)c(I)c1Oc1c2cc(I)c(O)c1I	inactive	
O=S(=O)(O)C(F)(F)C(F)(F)C(F)(F)C(F)(F)C(F)(F)C(F)(F)C(F)(F)C(F)(F)C(F)(F)C(F)(F)F	inactive	
Oc1cc2ccccc2cc1O	inactive	
O=C1c2ccc(O)c(O)c2C(=O)c2c(O)ccc(O)c21	inactive	
Cc1ccc(C(=O)c2ccccc2)cc1	inactive	
